The campaign covered roughly 59,000 compounds. About 6,500 (11%) were called active. About 15% were inconclusive and are not listed. Rule as the data show it: active = max dye-equivalent concentration above about 10 nM; inconclusive = mostly about 1.1 nM to 9.6 nM; inactive = weaker than that. Shown is part of a subset that was picked to be rich in actives.
Test: qHTS Assay for Spectroscopic Profiling in A350 Spectral Region
Settings: Compound autofluorescence, 340/450 nm, Alexa 350 dye-equivalents; hits give high values

Structure (SMILES) | max dye-equivalent concentration
COCCNc1ncnc2ccc(-c3ccccc3CN(C)C)cc12 | inactive
CCOC(=O)c1ccc(NC(=O)CSc2nnc(COc3ccccc3OC)n2C)cc1 | inactive
CC(C)OC(=O)C(C#N)c1nc2ccccc2nc1N1CCN(Cc2ccccc2)CC1 (stereo not drawn) | inactive
COCCCNC(=O)C1CC(=O)N(c2ccc(C)cc2)C1 (stereo not drawn) | inactive
O=C(Cn1nnc(-c2ccccc2)n1)NCc1ccc2c(c1)OCO2 | inactive
Cc1ccc(-c2c3c(=O)n(C)c(=O)n(C)c3cn2-n2cnnc2)cc1 | inactive
Cc1cc(NC(=O)CCC(=O)N(c2ccccc2)C(C(=O)NC2CCCC2)c2ccncc2)no1 (stereo not drawn) | inactive
O=C(COc1ccc2oc3c(c2c1)CCCC3)Nc1ccccn1 | inactive
COc1ccc(S(=O)(=O)N(CCCN2CCCC2=O)Cc2cc3c(C)ccc(C)c3[nH]c2=O)cc1 | 13 nM (active)
CCC[C@H]1C(=O)N2C(N(C)C)=Nc3ccc(C)cc3N2C1=O | inactive
COc1ccccc1-c1nc(NCCNC(C)=O)c2ccccc2n1 | inactive
Cc1nc(N2CCCC2C(=O)O)c2oc3ccccc3c2n1 (stereo not drawn) | inactive
Cc1cc(N2CCN(Cc3ccc4c(c3)OCO4)CC2)n2ncnc2n1 | inactive
Cc1cc(C)c2c(n1)nn1c(-n3ccnc3)cc(C)nc21 | 260 nM (active)
O=C(CSc1nnc(-c2cccs2)n1Cc1ccco1)c1ccc2c(c1)OCO2 | inactive
O=S(=O)(NCc1ccccn1)c1ccc(Br)s1 | inactive
N#C/C(=C1\CCCN1)c1nc(-c2ccccc2)cs1 | inactive
Cc1ccc2c(C(=O)CN3CCCC3)c(C)[nH]c2c1 | inactive
CCOc1cc2c(cc1OCC)C(C(=O)O)C(c1ccc(OC)c(O)c1)N(C)C2=O (stereo not drawn) | inactive
Cc1ccc(S(=O)(=O)NCc2nc3ccccc3c(=O)n2N)cc1 | inactive
C=CCNC(=O)CCCC(=O)NCC=C | inactive
COc1ccccc1C(=O)NCCn1cc(SCC(=O)NCc2ccco2)c2ccccc21 | inactive
Cc1ccn2cc(C(=O)NC3CCN(Cc4ccccc4)CC3)nc2c1 | inactive
CCNC(=O)CCc1nc(-c2ccc(C(C)(C)C)cc2)no1 | inactive
O=c1[nH]nc(Cc2ccccn2)c2ccccc12 | inactive

Structure (SMILES) | max dye-equivalent concentration
CCOC(=O)CCC(=O)OCC(=O)NC(C)C1CC2CCC1C2 (stereo not drawn) | inactive
O=C(COC(=O)CCC(=O)c1cccs1)NCc1ccco1 | inactive
CC(C)C(=O)N1CCN(CCN=CC2=C(O)CC(c3ccco3)CC2=O)CC1 (stereo not drawn) | inactive
CCOC(=O)Nc1ccc2c(c1)N(C(=O)CN1CCN3CCCC3C1)c1ccccc1CC2 (stereo not drawn) | inactive
CC1(C)CCCC2=C1CC1C(=O)N(c3ccccc3)C(=O)C1C2 (stereo not drawn) | inactive
CCOc1ccc(CNC(=O)C2CCC(=O)N2C2CCCC2)cc1OC (stereo not drawn) | inactive
O=C(Nc1nncs1)c1ccccc1NS(=O)(=O)c1cccs1 | 520 nM (active)
O=C(O)CN(Cc1ccco1)S(=O)(=O)c1ccc(F)cc1 | inactive
CC(C)Cc1ccc(S(=O)(=O)N2CCN(C(=O)c3ccco3)CC2)cc1 | inactive
O=C(c1cc(C(F)(F)F)cc(C(F)(F)F)c1)N1CCC2(CCCN(c3ccccn3)C2)CC1 | inactive
COc1ccc(CSc2nc(N3CCOCC3)c3c(c2C#N)CC(C)(C)OC3)cc1 | 34 nM (active)
O=C(c1ccccc1)N1CCN(C(=O)N2CCCCC2)CC1 | inactive
COc1ccc(C[C@H](N)C(=O)N[C@@H]2[C@H](O)[C@H](n3cnc4c(N(C)C)ncnc43)O[C@@H]2CO)cc1 | inactive
O=C(CSc1nnc(-c2ccccc2)o1)N1CCOCC1 | inactive
CCNc1ncc2ncc(=O)n(Cc3cccc(OC)c3)c2n1 | 16 nM (active)
CCOC(=O)N1CCN(C(=O)CNC(=O)Cc2ccc(Cl)cc2)CC1 | inactive
Cc1ccc(-c2noc(-c3ccccc3C(=O)NCC3CCCO3)n2)cc1 (stereo not drawn) | inactive
O=C(CSc1nnc(-c2c[nH]c3ccccc23)n1-c1ccc(F)cc1)NCc1ccco1 | inactive
O=C(CSc1nnc(-c2cccs2)n1-c1ccccc1)NCc1ccco1 | 11 nM (active)
CCOc1ccc(-c2nnc3ccc(SC)nn23)cc1 | 12 nM (active)
COc1ccc(OC)c(NC(=O)CSc2nc3cccnc3n2C)c1 | inactive
O=C(Cn1cnc2c(cnn2-c2ccccc2)c1=O)NCc1ccccc1 | inactive
CCOC(=O)c1c(C2CC2)csc1NC(=O)CSCc1c(C)noc1C | inactive
COc1cc(-c2nnc(Cn3cc(C(F)(F)F)ccc3=O)o2)cc(OC)c1OC | inactive
COc1cc(C(=O)Nc2oc(-c3ccccc3)c(-c3ccccc3)c2C#N)cc(OC)c1OC | 11 nM (active)

Structure (SMILES) | max dye-equivalent concentration
CCOC(=O)c1cc(-c2ccc(Cl)s2)nc2c1c(C)nn2C | 240 nM (active)
Cc1cccc(C)c1NC(=O)N1CC=C(n2c(=O)[nH]c3ccccc32)CC1 | inactive
Cn1cccc1C(=O)N1CCC2(CC1)CN(c1cccc(-c3ccccc3)c1)C2 | inactive
CCOC(=O)CNC(=O)CSc1nnc(-c2cccc(OC)c2)n1CC | inactive
COc1cc(C2C(C(=O)c3sc(C)nc3C)=C(O)C(=O)N2CCN(C)C)cc(OC)c1OC (stereo not drawn) | inactive
CCCCCN(C(=O)NC(=O)Nc1ccccc1C)S(C)(=O)=O | inactive
CCS(=O)(=O)N1CCCC(C(=O)NCCCN(C)Cc2ccccc2)C1 (stereo not drawn) | inactive
COc1ccc(-n2c(SCC(=O)OC(C)C)nnc2-c2ccccn2)cc1 | inactive
CCN1C(=O)/C(=C2\SC(N3CCCCC3)=NC2=O)c2ccccc21 | 17 nM (active)
NC[C@@H]1O[C@H](O[C@@H]2[C@H](O[C@@H]3O[C@H](CO)[C@@H](COC[C@H]4O[C@@H](CN)[C@@H](O)[C@@H](O)[C@@H]4N)[C@@H]3O)[C@@H](O)[C@@H](N)C[C@H]2N)[C@@H](N)[C@H](O)[C@@H]1O | inactive
COC(=O)c1ccc(N(CC(=O)NC2CCCC2)C(=O)CNC(=O)c2ccco2)cc1 | inactive
Cc1cc2ccccc2n2c(SCC(=O)N3CCN(C(=O)c4ccco4)CC3)nnc12 | inactive
COc1ccc(OCc2cccc(C(=O)N3CCCC3)c2)cc1 | 18 nM (active)
CCOC(=O)N1CCN(C(=O)c2ccc3nc4cc(Cl)ccc4c(=O)n3c2)CC1 | 1300 nM (active)
CC(=O)NC1=NC(=O)CS1 | inactive
CCOc1cc(C)c(Cl)cc1S(=O)(=O)n1nnc2ccccc21 | inactive
O=C(c1csnn1)N1CCC2(CC1)CN(c1ncccn1)C2 | inactive
CC1=C(C(=O)OC2CCCCC2)C(c2cccnc2)n2ncnc2N1 (stereo not drawn) | inactive
COc1ccc(OCCCC(=O)Nc2nnc(C3CCCO3)s2)cc1 (stereo not drawn) | inactive
CCOC(=O)N1CC=C2C(C#N)=C(N)C(C#N)(C#N)[C@H](c3cccs3)[C@H]2C1 | 35 nM (active)
COc1ccc(CC(=O)Nc2c3c(nn2-c2cccc(Cl)c2)CS(=O)C3)cc1 (stereo not drawn) | inactive
Cc1cccc(N2CCN(C(c3ccccc3)c3nnnn3CC3CCCO3)CC2)c1C (stereo not drawn) | inactive
CCOC(=O)CNC(=O)CSc1nnc(COc2ccc(Cl)cc2)n1CC | inactive

— PubChem BioAssay AID590 (National Center for Advancing Translational Sciences (NCATS), 2007)
